16 compounds from PubChem BioAssay AID504863 (Sanford-Burnham Center for Chemical Genomics, 2011) can be followed below.

The term inhibition denotes the change of the read-out against control, counted positive when it falls.

The assay deals with diaphorase (Clostridium kluyveri). Nature of the assay: C. kluyveri diaphorase inhibition, resazurin coupling – biochemical, fluorescence intensity, 30 µM NADPH, counter-screen for P. falciparum G6PD inhibitor project, confirmation (AID 504863).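 Further: 0% = DMSO with enzyme and 100% = DMSO wells lacking diaphorase.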 To be noted: Diaphorase/resazurin coupled assay, resorufin fluorescence, at 20 µM, hits give high values. (In general: The colour change of resazurin is a common sign of viable cells or microbes.)

The other results are listed elsewhere or left out. Values without a mark were called inactive. The source made the active and inactive calls.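 How the source made its calls: active means inhibition averaging 50% or more, tested at 20 µM; inactive means the rest.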

On to `CCOc1ccccc1/C=N/NC(=O)CNC(=O)COc1ccccc1`, for which the inhibition was 88.1% (active).

For `COc1cccc(C(=O)Nc2nnc(S(=O)(=O)N3CCOCC3)s2)c1`, the inhibition is 54.9% (active).

Take `c1ccc(-c2cn3c(n2)CCc2ccc4cccnc4c2-3)cc1`: the inhibition is 45%. As for `O=C1/C(=C\c2ccc([N+](=O)[O-])cc2)CS(=O)(=O)C/C1=C/c1ccc([N+](=O)[O-])cc1`, the figure is -12.8%; as for `Cn1c(-c2sccc2OCc2cccc(C(F)(F)F)c2)n[nH]c1=S`, 10.1%. Turning to `CC(C)(C)NC(=O)COc1ccc(CNc2ccc3[nH]c(=O)[nH]c3c2)cc1`, the inhibition was 12.2%. As for `O=c1[nH]c2ccccc2n2c(-c3ccccc3)nnc12`, the figure is 15.9%. As for `Cc1ccc(NC(=O)Cn2sc3ccccc3c2=O)cc1`, the figure is 11.3%; as for `OCCN1CCN(C(=S)c2ccc(-c3ccccc3)cc2)CC1`, 2.65%.

Turning to `O=C(Nc1nnc(S(=O)(=O)N2CCCCCC2)s1)c1cccc(Br)c1`, the inhibition is 41.6%.

Turning to `O=C(CN1CCN(c2ccc(O)cc2)CC1)Nc1cc(S(=O)(=O)N2CCOCC2)ccc1Cl`, the inhibition was 7.17%. As to `COc1ccc(CCn2c(NN=C3CCCC3)nc3c2c(=O)[nH]c(=O)n3C)cc1`, the inhibition is -4.07%. Turning to `COc1ccc(CC(=O)NCC(=O)N/N=C/c2cc(Br)ccc2OC)cc1`, the inhibition is 70.8% (active).

On to `O=C(NC1=CC(=O)c2ccccc2C1=O)c1ccccc1`, for which the inhibition was 60.6% (active). As for `Cc1ccnc(-n2sc3ccccc3c2=O)n1`, the figure is -26.9%.

Turning to `O=C(Nc1nnc(S(=O)(=O)N2CCOCC2)s1)c1cccc(Br)c1`, the inhibition is 48.1%.
